Test results reported in paper PMC5540273 (PLoS ONE, 2017).

Assays:
Settings in all cases: concentration: 1 μM,replicates: in singlicate; n = 1
[1] = test system: CAMK1
[2] = test system: CAMK2A
[3] = test system: CAMK2B
[4] = test system: CAMK2D
[5] = test system: CAMK2G
[6] = test system: CAMK4
[7] = test system: CAMKK1
[8] = test system: CAMKK2
[9] = test system: CASK
[10] = test system: T1, CDC2L1
T1 construct: gene CDK11B

[11] = test system: CDC2L2
[12] = test system: T2, CDC2L5
T2 construct: gene CDK13

[13] = test system: T3, CDK11
T3 construct: gene CDK19

[14] = test system: CDK2
[15] = test system: CDK3
[16] = test system: CDK4-cyclinD1
[17] = test system: CDK4-cyclinD3
[18] = test system: CDK4
[19] = test system: CDK5
[20] = test system: CDK7
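Note: KINOMEscan kinase panel screen.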

C[C@@H](Oc1cc(-n2cnc3cc(-c4ccncc4)ccc32)sc1C(N)=O)c1ccccc1Cl [GSK479719]
%Inh [1]: 4% | %Inh [2]: 0% | %Inh [3]: 0% | %Inh [4]: 0% | %Inh [5]: 0% | %Inh [6]: 0% | %Inh [7]: 18% | %Inh [8]: 54% | %Inh [9]: 29% | %Inh [10]: 0% | %Inh [11]: 0% | %Inh [12]: 0% | %Inh [13]: 0% | %Inh [14]: 42% | %Inh [15]: 29% | %Inh [16]: 0% | %Inh [17]: 21% | %Inh [18]: 0% | %Inh [19]: 0% | %Inh [20]: 1%

CN(c1cccc(CNc2nc(Nc3ccc4c(c3)CC(=O)N4)ncc2C(F)(F)F)c1)S(C)(=O)=O
%Inh [1]: 0% | %Inh [2]: 0% | %Inh [3]: 0% | %Inh [4]: 7% | %Inh [5]: 0% | %Inh [6]: 0% | %Inh [7]: 15% | %Inh [8]: 16% | %Inh [9]: 7% | %Inh [10]: 0% | %Inh [11]: 7% | %Inh [12]: 0% | %Inh [13]: 0% | %Inh [14]: 6% | %Inh [15]: 22% | %Inh [16]: 22% | %Inh [17]: 0% | %Inh [18]: 0% | %Inh [19]: 31% | %Inh [20]: 53%

C[C@@H]1CCN(C(=O)N2CCCC2)C[C@@H]1N(C)c1ncnc2[nH]ccc12
%Inh [1]: 5% | %Inh [2]: 2% | %Inh [3]: 0% | %Inh [4]: 12% | %Inh [5]: 14% | %Inh [6]: 19% | %Inh [7]: 15% | %Inh [8]: 8% | %Inh [9]: 0% | %Inh [10]: 3% | %Inh [11]: 0% | %Inh [12]: 6% | %Inh [13]: 2% | %Inh [14]: 0% | %Inh [15]: 15% | %Inh [16]: 21% | %Inh [17]: 8% | %Inh [18]: 11% | %Inh [19]: 18% | %Inh [20]: 34%

c1ccc(Oc2ccc(Nc3ccnc4ccc(-c5ccccn5)cc34)cc2)cc1 [GW407034]
%Inh [1]: 1% | %Inh [2]: 0% | %Inh [3]: 0% | %Inh [4]: 7% | %Inh [5]: 16% | %Inh [6]: 0% | %Inh [7]: 0% | %Inh [8]: 9% | %Inh [9]: 8% | %Inh [10]: 0% | %Inh [11]: 0% | %Inh [12]: 0% | %Inh [13]: 12% | %Inh [14]: 0% | %Inh [15]: 15% | %Inh [16]: 0% | %Inh [17]: 12% | %Inh [18]: 0% | %Inh [19]: 93.1% | %Inh [20]: 0%

Cn1ccc2ncnc(Oc3ccc(NC(=O)Nc4cc(C(C)(C)C)on4)c(Cl)c3)c21
%Inh [1]: 17% | %Inh [2]: 100% | %Inh [3]: 100% | %Inh [4]: 4% | %Inh [5]: 14% | %Inh [6]: 0% | %Inh [7]: 6% | %Inh [8]: 22% | %Inh [9]: 0% | %Inh [10]: 0% | %Inh [11]: 4% | %Inh [12]: 26% | %Inh [13]: 100% | %Inh [14]: 12% | %Inh [15]: 2% | %Inh [16]: 0% | %Inh [17]: 2% | %Inh [18]: 2% | %Inh [19]: 0% | %Inh [20]: 55%

C[C@@H]1CNc2c(sc3ccc4nc(-c5ccncc5)ccc4c23)C(=O)N1
%Inh [1]: 19% | %Inh [2]: 25% | %Inh [3]: 23% | %Inh [4]: 22% | %Inh [5]: 14% | %Inh [6]: 13% | %Inh [7]: 27% | %Inh [8]: 47% | %Inh [9]: 0% | %Inh [10]: 4% | %Inh [11]: 2% | %Inh [12]: 0% | %Inh [13]: 25% | %Inh [14]: 0% | %Inh [15]: 0% | %Inh [16]: 0% | %Inh [17]: 2% | %Inh [18]: 0% | %Inh [19]: 11% | %Inh [20]: 77%

COc1ccc(Nc2nccc(N3CCC(NC(=O)c4cccc(C#N)c4)C3)n2)cc1 (stereo not drawn) [GSK1379730]
%Inh [1]: 0% | %Inh [2]: 0% | %Inh [3]: 0% | %Inh [4]: 0% | %Inh [5]: 6% | %Inh [6]: 0% | %Inh [7]: 8% | %Inh [8]: 10% | %Inh [9]: 0% | %Inh [10]: 0% | %Inh [11]: 0% | %Inh [12]: 0% | %Inh [13]: 4% | %Inh [14]: 0% | %Inh [15]: 26% | %Inh [16]: 34% | %Inh [17]: 0% | %Inh [18]: 36% | %Inh [19]: 7% | %Inh [20]: 0%

Nc1nccc(-c2ccc3c(N)n[nH]c3c2)n1 [GSK1034945]
%Inh [1]: 11% | %Inh [2]: 0% | %Inh [3]: 5% | %Inh [4]: 0% | %Inh [5]: 0% | %Inh [6]: 0% | %Inh [7]: 1% | %Inh [8]: 8% | %Inh [9]: 6% | %Inh [10]: 0% | %Inh [11]: 4% | %Inh [12]: 0% | %Inh [13]: 37% | %Inh [14]: 0% | %Inh [15]: 13% | %Inh [16]: 0% | %Inh [17]: 0% | %Inh [18]: 1% | %Inh [19]: 0% | %Inh [20]: 0%

CCN1CCN(CCCC(=O)Nc2n[nH]c3nc(-c4ccc(O)cc4)c(Br)cc23)CC1 [SB-731579]
%Inh [1]: 0% | %Inh [2]: 0% | %Inh [3]: 0% | %Inh [4]: 0% | %Inh [5]: 0% | %Inh [6]: 10% | %Inh [7]: 0% | %Inh [8]: 0% | %Inh [9]: 0% | %Inh [10]: 0% | %Inh [11]: 4% | %Inh [12]: 0% | %Inh [13]: 0% | %Inh [14]: 1% | %Inh [15]: 30% | %Inh [16]: 99.5% | %Inh [17]: 95.1% | %Inh [18]: 22% | %Inh [19]: 0% | %Inh [20]: 94.7%
